Compounds with a hit are over-represented: about 21% of the library has one in this group of screens.
Pf growth 96h – Primary qHTS for delayed death inhibitors of the malarial parasite plastid, 96 hour incubation | P. falciparum luciferase reporter growth, 96 h | Potency, µM (series often up to 28.7 µM), actives largely listed as inhibitors | 320,000 tested, 6.9% active | AID 504834, 2011
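Two parasite generations (96 h, 37 C, 5% CO2) of compound exposure in infected erythrocytes (0.05% parasitemia, 2% hematocrit). Luciferase-reporter P. falciparum; decreased luminescence indicates inhibited growth, aimed at apicoplast-acting delayed death.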
HCV inh – qHTS Assay for Inhibitors of Hepatitis C Virus (HCV). Potency, µM (top dose mostly 41.8 µM), usual class: inhibitors. Huh7.5.1 HCVcc-Cre infection, luciferase reporter, 44 h. 340,000 tested, 3.4% active
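Cells seeded at 1,000/well and cultured 4 h, then compounds added followed by HCVcc-Cre virus (~0.5 moi). After 44 h further culture, luciferase substrate was added, plates held 15 min at room temperature, and luminescence read for 15 sec.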
HCMV antiviral – qHTS Assay for inhibitors of the human cytomegalovirus (HCMV); HFF cells, HCMV-luciferase reporter, 72 h; hits give low values; activity change, negative = inhibition, % at 57.5 µM; 410,000 tested, 4.5% active; AID 1259415, 2018; in the data active means activity change below about -60%; inconclusive means no clear call, values can overlap the other calls; inactive means above about -39%
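Luciferase read-out from HCMV-luciferase-infected HFFs (MOI 1 PFU/cell) 72 h post infection at 37C; compounds added after 16 h cell attachment; activity normalized between buffer-only basal and Salinomycin (10uM) inhibitor controls.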
Pf growth 48h – Primary qHTS for delayed death inhibitors of the malarial parasite plastid, 48 hour incubation; 310,000 tested, 5.9% active; AID 504832, 2011; Potency, µM (top dose mostly 28.7 µM), most hits filed as inhibitors; P. falciparum luciferase growth in erythrocytes, 48 h
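Parasite viability was followed by luminescence of a genomically integrated firefly luciferase. Cultures held 0.1% parasitemia at 2% hematocrit (final), incubated under 5% CO2 at 37 C.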
Shiga toxin inh – A qHTS for Small Molecule Inhibitors of Shiga Toxin | Vero cells, Shiga toxin protein synthesis inhibition reporter | inhibition, % at 38.7 µM | 290,000 tested, 9.2% active | AID 2315, 2010; in the data active means inhibition mostly above about 28%, no sharp cut-off; inactive means mostly below about 43%
CHX counter – Cycloheximide Counterscreen for Small Molecule Inhibitors of Shiga Toxin; 300,000 tested, 12% active; max response, %; cell reporter, cycloheximide protein synthesis inhibition counterscreen; in the data active means max response mostly above about 13%, no sharp cut-off; inactive means mostly below about 14%; further: read at 38.3 µM for the half of the compounds with a filed dose
Large screens that a line does not name were inactive. Unless noted, the call rests on the fitted dose curve; in most records, active means well fitted inhibition curve with a large enough effect; inconclusive means small, poorly fitted or top-dose-only effect, or another doubt; inactive means no such curve, though single readings can be large or run the other way.

COc1cc(/C=N/N2C(=O)C3C4C=CC(CC4)C3C2=O)ccc1O (stereo not drawn)	Pf growth 96h inconclusive, Shiga toxin inh 57
CC(C)OCCOc1ccc2oc(-c3ccco3)cc(=O)c2c1	Pf growth 48h inconclusive, CHX counter 19.5
CC(C1CC1)N(Cc1ccccc1)C(=S)Nc1ccccc1Cl (stereo not drawn)	Pf growth 96h 12µM, HCV inh inconclusive, Pf growth 48h inconclusive
COc1ccc(CN(C(=O)c2snc(C(N)=O)c2N)C(C(=O)NC2CCCC2)c2ccc(OC)cc2)cc1 (stereo not drawn)	HCV inh inconclusive, Pf growth 48h inconclusive
CCOC(=O)c1ccc(NC(=O)CN2c3ccccc3S(=O)(=O)c3ccccc32)cc1	none (no result: Pf growth 96h, HCV inh, Pf growth 48h, Shiga toxin inh, CHX counter)
Fc1ccc(C2C3=C(Nc4ncnn42)c2ccccc2OC3c2ccncc2)cc1 (stereo not drawn)	HCV inh inconclusive (no result: Pf growth 48h)
CC(=O)OCC(=O)N1N=C(c2ccc3ccccc3c2)CC1c1ccccc1 (stereo not drawn)	CHX counter 33
Cc1ccc(S(=O)(=O)c2ncccc2[N+](=O)[O-])cc1	Pf growth 96h inconclusive, HCV inh inconclusive, HCMV antiviral -101 (no result: Pf growth 48h)
S=C(NCCCc1ccccc1)Nc1ccccc1Cl	HCMV antiviral -60
CCC(C)(C)n1nnnc1C(c1cc2cc(OC)c(OC)cc2[nH]c1=O)N1CCc2ccccc21 (stereo not drawn)	Pf growth 96h inconclusive, Pf growth 48h 1µM
C=CCn1c(COc2ccc(OC)cc2)nc2ccccc21	CHX counter 44
Cn1c(CN2CCN(S(C)(=O)=O)CC2)nc2cc([N+](=O)[O-])ccc21	HCMV antiviral -101.3
Cc1cccc(N2CCN(C(=O)NC3CCCCC3)CC2)c1C	HCV inh inconclusive
COc1ccc(-n2nc(C(=O)NCc3ccc(F)cc3Cl)c3c4ccccc4n(C)c3c2=O)cc1Cl	none (no result: Pf growth 96h, HCV inh, Pf growth 48h, Shiga toxin inh, CHX counter)
COc1cc(/C=C/C(=O)N2CCN(CC(O)COc3ccccc3)CC2)cc(OC)c1OC (stereo not drawn)	Pf growth 96h 4.15µM, HCMV antiviral -81.6, Pf growth 48h inconclusive
NC(=O)C1CCN(C(=O)c2ccc(Cl)c(S(=O)(=O)N3CCCCCC3)c2)CC1	none (no result: Pf growth 96h, Pf growth 48h, Shiga toxin inh, CHX counter)
Cn1c2c(c(=O)n(C)c1=O)C(c1ccc(Br)cc1)Nc1ccccc1O2 (stereo not drawn)	none (no result: Pf growth 48h)
O=C(CSc1nc2ccccc2s1)c1ccc(O)cc1O	Shiga toxin inh 59, CHX counter 22
Cc1ccccc1C(=O)NNC(=S)NC(=O)c1cccs1	Pf growth 96h inconclusive, HCV inh inconclusive, Pf growth 48h inconclusive, CHX counter 21
S=C(Nc1ccc(Cl)c(Cl)c1)NC1CCN(Cc2ccccc2)CC1	Pf growth 96h inconclusive, HCV inh 14µM, HCMV antiviral -78, Pf growth 48h 4.1µM
COc1ccc(-c2cc(C)no2)cc1S(=O)(=O)NCc1ccc(OC(C)C)cc1	Pf growth 96h 10.4µM
COc1cccc(NC(=O)Cc2csc(NC(=O)Nc3ccccc3OC)n2)c1	Pf growth 96h inconclusive, HCV inh inconclusive, Pf growth 48h inconclusive (no result: Shiga toxin inh, CHX counter)
COc1ccccc1OCC(O)Cn1c(=N)n(CCN2CCCCC2)c2ccccc21 (stereo not drawn)	HCV inh 2.51µM, HCMV antiviral inconclusive, Pf growth 48h 3.29µM
CC1CN(S(=O)(=O)c2ccc(F)cc2)C(C)N1C(=O)N1CCOCC1 (stereo not drawn)	none
CC(=O)c1ccc(NC(=O)CSc2ccc3nnc(CCNS(=O)(=O)c4ccc(C)cc4)n3n2)cc1	none (no result: Pf growth 96h, HCV inh, Pf growth 48h, Shiga toxin inh, CHX counter)
O=C(NCC(=O)N1CCCCC1)c1ccc2ccccc2c1	CHX counter 34
CCCCNC(=S)NC(C)(C)CO	none
CCOc1ccc(N(Cc2cc3cc(OC)ccc3[nH]c2=O)C(=O)C2CCCO2)cc1 (stereo not drawn)	none (no result: Pf growth 96h)
CCc1ccc(CN2CCN(S(=O)(=O)Cc3ccccc3)CC2)cc1	Pf growth 96h 3.29µM
Cc1ccc(-c2nn(CC(=O)NC3CCCC3)c3c2cnc2ccc(F)cc23)cc1C	none (no result: Pf growth 96h, HCV inh, Pf growth 48h, Shiga toxin inh, CHX counter)
Cc1ccc(-c2cccc(CN3CCN(C4CCN(C(C)C)CC4)C(CCO)C3)c2)o1 (stereo not drawn)	HCV inh 5.01µM, Pf growth 48h 10.4µM
CN(C1CCCCC1)S(=O)(=O)c1ccc2c(c1)CCC(=O)N2	Pf growth 48h inconclusive (no result: Shiga toxin inh, CHX counter)
CC(=O)N1CCSc2ccc(S(=O)(=O)Nc3cccc(C)c3)cc21	Pf growth 96h inconclusive, HCV inh 14µM, HCMV antiviral inconclusive
COc1ccc(Cl)cc1NC(=O)CN(C)Cc1cccs1	Pf growth 96h inconclusive, HCV inh inconclusive, Pf growth 48h inconclusive
CCNc1nc(NCC)n2c(SCC(=O)Nc3ccccc3)nnc2n1	Pf growth 96h inconclusive
COc1ccc(N(CC(=O)Nc2cccc(N(C)S(C)(=O)=O)c2)S(=O)(=O)c2ccccc2)cc1Cl	HCV inh inconclusive, Pf growth 48h inconclusive
Cc1nnc(SCC(=O)N(CC(C)C)c2c(N)n(Cc3ccccc3)c(=O)[nH]c2=O)n1N	none (no result: Shiga toxin inh, CHX counter)
O=C(Nc1ccc(Cl)c(Cl)c1)OCc1cnc(Cl)s1	HCV inh 11µM, CHX counter 20
COc1cccc(CNC(=O)CSc2nnc3c(n2)[nH]c2ccccc23)c1	HCV inh 10µM
CCOC(=O)C1(CC2CCCCO2)CCN(C(=O)Nc2ccccc2SC)CC1 (stereo not drawn)	Pf growth 96h 11.7µM, HCMV antiviral inconclusive, Pf growth 48h inconclusive
CCOC(=O)n1ccc(C(=O)Nc2ccccc2F)n1	Pf growth 96h inconclusive
Cc1cccc(-n2ccnc2SCC(=O)Nc2cc(C)on2)c1	Pf growth 96h 10.4µM
CC(C)(C)NC(=S)N/N=C/c1cc(Br)c(O)c(Br)c1	Pf growth 96h 7.4µM, Pf growth 48h inconclusive
S=C(NCCNC(=S)Nc1ccccc1Cl)Nc1ccccc1Cl	Pf growth 96h 9.3µM, HCV inh inconclusive, HCMV antiviral inconclusive, Pf growth 48h 9.3µM
COc1cccc(/C=C/C(=O)OCC(=O)c2ccc3c(c2)NC(=O)CO3)c1OC	Pf growth 48h inconclusive
COCCCn1c(=O)c2ccccc2n(CC(=O)Nc2ccc3c(c2)OCCO3)c1=O	Pf growth 48h inconclusive
COc1ccc(OC)c(NC(=O)COCc2cc(-c3ccco3)on2)c1	none (no result: Pf growth 96h, HCV inh, Pf growth 48h, Shiga toxin inh, CHX counter)
COc1ccc(C(=O)NC(=S)Nc2cc3oc4ccccc4c3cc2OC)cc1	none
COc1ccccc1NS(=O)(=O)c1cc(C(=O)N2CCCCCCC2)ccc1C	Pf growth 96h inconclusive (no result: Shiga toxin inh, CHX counter)
CCN(CC)CCN(C(=O)c1ccc2c(c1)OCCO2)c1nc2cc3c(cc2s1)OCO3	HCV inh inconclusive
CC(=O)OC1C[C@H](O[C@@H]2C(O)C[C@H](O[C@@H]3C(O)C[C@@H](OC4CC[C@]5(C)C(CCC6C5CC(O)[C@@]5(C)C(C7=CC(=O)OC7)CC[C@@]65O)C4)OC3C)OC2C)O[C@H](C)[C@H]1O[C@H]1OC(CO)C(O)C(O)C1O (stereo partly drawn)	Pf growth 96h 4.8µM, Pf growth 48h 8.5µM (no result: HCV inh, HCMV antiviral, Shiga toxin inh, CHX counter)
O=C(N/N=C/c1ccco1)c1cc(-c2ccc3ccccc3c2)n[nH]1	HCMV antiviral inconclusive, CHX counter 18 (no result: Pf growth 48h)
CCCCN(C)CCNC(=O)c1c(C)oc2ncnc(N3CCOCC3)c12	none (no result: Pf growth 96h, HCV inh, Pf growth 48h, Shiga toxin inh, CHX counter)
CCn1c(SCC(=O)Nc2ccc(OC)cc2)nc2nc3c(cc2c1=O)CCCC3	HCV inh inconclusive
